# PubChem BioAssay AID488895 (Broad Institute, 2010)
# The whole screen tested about 340,000 compounds, of which about 120 (0.035%) were called active. The sample holds actives, similar compounds and a random draw of the others, so the mix is not that of the screen. Unmarked numbers belong to inactive results.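 How the source made its calls: active means mean replicate inhibition at least 50% and at least half of replicates individually reaching 50%; inconclusive means only one of the two criteria met; inactive means neither criterion met.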
# Assay: E. coli Tat export inhibitors, primary screen, MC4100, TorA-mCherry reporter, fluorescence, single point (AID 488895);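 further: exported cargo escapes ClpAP degradation while cytoplasmic cargo is degraded and loses fluorescence; 0% = median of neutral control wells and 100% = median of NaSCN control wells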
# Conditions: at 10 µM, stronger effect = higher value
row,SMILES,inhibition
1,CC(=O)Nc1ccc(OCCC[n+]2cccc(C(=O)[O-])c2)cc1,0.863%
2,O=C1C(Cl)=C(Oc2ccccc2)C(=O)c2ccccc21,-14.1%
3,Cc1nc(C(=O)N2CCCC(C(=O)c3ccc(Cl)cc3)C2)cs1 (stereo unspecified),0.604%
4,NC(=O)C1(N2CCCCC2)CCN(C(=O)c2ccc(C#Cc3ccccc3)o2)CC1,-3.45%
5,COc1ccc(N2CC(C(=O)NCCN3C(=O)S/C(=C\c4cccnc4)C3=O)CC2=O)c(OC)c1 (stereo unspecified),-1.64%
6,Oc1ccccc1-c1cc(-c2ccc(Cl)cc2)n[nH]1,-12.8%
7,Cc1ccc(NC(=O)CN(C)C(=O)c2ccc(Cl)c(S(=O)(=O)NCc3ccco3)c2)cc1,-9.55%
8,COc1ccc2c3c1O[C@H]1C[C@@H](O)C=C[C@@]31CCN(C)C2,-6.89%
9,COCCN1C(=O)C(=O)/C(=C(/O)c2ccc(S(=O)(=O)N3CCCCC3)cc2)C1c1ccc(OC)c(OC)c1 (stereo unspecified),-4.83%
10,COC(CCN(C)C)(c1ccccc1)c1ccccc1,-2.82%
11,CC(C)CC(O)C1CCN(C(=O)CCc2nnc(-c3ccc4c(c3)OCO4)o2)CC1 (stereo unspecified),-2.64%
12,Cc1cc(C)c(OCCN2CC(C)OC(C)C2)c(Br)c1 (stereo unspecified),24.1%
13,COc1ccc(N(CC(=O)NCc2ccc(F)cc2)C(=O)CCC(=O)Nc2nccs2)cc1,2.29%
14,O=C(CNC(=O)c1cc(S(=O)(=O)N2CCOCC2)ccc1N1CCCC1)Nc1ccc(F)c(F)c1,-7.06%
15,COc1cc(C2CC(=O)Oc3cc(OC)c(OC)c(OC)c32)cc(OC)c1OC (stereo unspecified),0.529%
16,COc1ccc(COCCN2CCN(S(=O)(=O)c3ccccc3)CCC2=O)cc1,1.02%
17,O=C(COC(=O)c1ccc(N2CCCC2=O)cc1)c1ccc(OC(F)F)cc1,6.18%
18,CCSc1sc(CC)cc1C=O,-5.06%
19,Cc1cc(C)cc(C(=O)N2CCN=C2SCc2ccc([N+](=O)[O-])cc2)c1,7.58%

row,SMILES,inhibition
1,Cc1ccc(CSCC2Nc3ccc(C(=O)N4CCN(c5ccc(F)cc5)CC4)cc3NC2=O)cc1 (stereo unspecified),-4.6%
2,CCc1nnc(NS(=O)(=O)c2ccc(NC(=S)NC(=O)/C=C/c3cccs3)cc2)s1,3.92%
3,CSc1ccc(/C=C/C(=O)NC23CC4CC(CC(C4)C2)C3)cc1,1.4%
4,CCCCCCn1cc(C(=O)O)c(=O)c2cc(F)c(N3CCCCC3)cc21,4.11%
5,Cc1c(C)c2cc3c4c(oc3c(C)c2oc1=O)CCCC4,-3.36%
6,CC1(C)C(=O)C2(CCCCC2)C(=O)OC1c1cccs1 (stereo unspecified),3.17%
7,CCCNC(=O)N1CCC(c2ccc3c(c2)OCO3)CC1,3.31%
8,O=C(O)c1ccccc1OCc1ccccc1Cl,-2.88%
9,COc1ccc(S(=O)(=O)Nc2cccc3c2O[C@H](CN(C)S(=O)(=O)c2ccc(OC)cc2)[C@@H](C)CN([C@H](C)CO)C3=O)cc1,0.274%
10,Cc1nn(C)c(Oc2ccc(Cl)cc2)c1C=O,-0.515%
11,COc1ccccc1CNS(=O)(=O)c1c(C)[nH]c(C)c1C(=O)N1CCCCC1,-2.57%
12,O=C(Cc1ccccc1F)NC1CCSc2ccccc21 (stereo unspecified),-4.99%
13,Cc1noc(C)c1CCC(=O)O,1.5%
14,COc1cc(C(=O)N2CCN(C/C=C/c3ccccc3)CC2)cc(OC)c1C,6.19%
15,COc1ccccc1NC(=O)c1cc(N2C(=O)C3C4CCC(C4)C3C2=O)ccc1Cl (stereo unspecified),-14.7%
16,CC(OC(=O)c1ccc(-n2cnnn2)cc1)C(=O)NCc1ccccc1 (stereo unspecified),-2.55%
17,CN(C(=O)CN(CCO)CC(=O)N(C)C(C)(C)Cc1ccccc1)C(C)(C)Cc1ccccc1,19.2%
18,O=[N+]([O-])c1ncc(Br)cc1Nc1ccccc1,-4.47%
19,COc1ccc(Cl)cc1NC(=O)CN(C)C(=O)c1ccc2n[nH]nc2c1,-3.85%

row,SMILES,inhibition
1,COc1ccc(C(=O)O)cc1S(=O)(=O)NC1CCN(Cc2ccccc2)CC1,-6.45%
2,CCOC(=O)c1sc2nc(C)nc(SCC(N)=O)c2c1C,-4.58%
3,COc1c(N2CCN(C(=S)Nc3ccccc3F)C(C)C2)c(F)cc2c(=O)c(C(=O)O)cn(C3CC3)c12 (stereo unspecified),91.3% (active)
4,CCn1ccnc1CN(C)C(=O)c1ccc2nc(Cc3ccc(OC)cc3)oc2c1,-0.56%
5,O=S(=O)(c1ccc(F)cc1)n1ccc(-c2cnc(-c3ccccc3)s2)n1,1.96%
6,O=C(COc1coc(CN2CCN(c3ccccc3)CC2)cc1=O)N1CCc2ccccc21,-5.1%
7,O=C(c1cn(-c2ccccc2)nc1-c1cccnc1)N1CCN(S(=O)(=O)c2ccccc2F)CC1,7.82%
8,COc1cc(C2OC(c3cc(OC)c(OC)c(OC)c3)C(C)C2C)cc(OC)c1OC (stereo unspecified),-3.59%
9,CC1CCCN(C(=O)c2ccc3c(c2)C(=O)N(CCC2=CCCCC2)C3=O)C1 (stereo unspecified),5.37%
10,O=C(NCc1ccccc1)c1onc(CSc2ccncc2)c1C(=O)NCc1ccccc1,4.39%
11,OC(COc1ccc(F)cc1Cl)CN1CCc2ccccc2C1 (stereo unspecified),3.62%
12,CS(=O)(=O)N(CC(=O)N1CCOCC1)c1ccc2c3c(cccc13)CC2,2.34%
13,CC(=O)N1CCSc2ccc(S(=O)(=O)N3CCC(C)CC3)cc21,2.03%
14,C=CCn1c(SCc2c(C(=O)OC)sc(N)c2C(=O)OC)nnc1-c1ccc(Cl)cc1,0.305%
15,C=CCCC(=O)N1C[C@H]2CON(C)[C@H]2C[C@H]1c1cccc(Nc2ccccc2)c1,1.87%
16,CC(C#N)OC(=O)c1cccnc1SCC(=O)Nc1ccc2c(c1)OCO2 (stereo unspecified),-6.97%
17,CCn1c(SCC(=O)c2ccc(Cl)s2)nnc1-c1cccs1,-0.241%
18,O=C(O)CCCn1cc(NC(=O)COc2cccc(Cl)c2)cn1,-4.8%
